Source: PubChem (National Center for Advancing Translational Sciences (NCATS))
Pin1 inhibitor – blocks the human prolyl isomerase Pin1; Q13526; Pin1 FP peptide displacement, HiFluor488, 10 min; Potency, µM (top dose mostly 115 µM), inactives show at the top dose activity, negative = inhibition, usual class: inhibitors; 390,000 compounds, 0.009% hits; AID 504891; active = well fitted inhibition curve with a large enough effect in the polarisation, with a control signal flat, not every such curve was filed as active; inconclusive = small, poorly fitted or top-dose-only effect, or effect the other way, or a change in a side signal; inactive = no such curve, though single readings can be large or run the other way; the % refers to the polarisation; note: potency is the fitted concentration of half-maximal effect; % is set by controls: 0 for no effect and ±100 for the full control effect
Target sequence (Q13526 whole entry, looked up): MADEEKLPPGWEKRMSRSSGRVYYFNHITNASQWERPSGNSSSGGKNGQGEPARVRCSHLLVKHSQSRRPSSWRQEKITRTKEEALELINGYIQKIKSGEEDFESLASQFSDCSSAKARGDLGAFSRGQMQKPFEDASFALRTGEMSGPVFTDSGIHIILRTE
mIDH1 inhibitor – human IDH1 R132H inhibition. O75874. 390,000 compounds, 0.093% hits. Potency, µM (highest dose often 76.6 µM), for inactives: at the top dose activity change, negative = inhibition, hits mostly inhibitors. AID 602179. IDH1-R132H enzyme, NADPH consumption, diaphorase/resazurin fluorescence; note: potency is the fitted concentration of half-maximal effect; % is set by controls: 0 for no effect and ±100 for the full control effect; nearly all actives have a fitted effect of over 65% in size
Target sequence (O75874 whole entry R132H, stated change not applied): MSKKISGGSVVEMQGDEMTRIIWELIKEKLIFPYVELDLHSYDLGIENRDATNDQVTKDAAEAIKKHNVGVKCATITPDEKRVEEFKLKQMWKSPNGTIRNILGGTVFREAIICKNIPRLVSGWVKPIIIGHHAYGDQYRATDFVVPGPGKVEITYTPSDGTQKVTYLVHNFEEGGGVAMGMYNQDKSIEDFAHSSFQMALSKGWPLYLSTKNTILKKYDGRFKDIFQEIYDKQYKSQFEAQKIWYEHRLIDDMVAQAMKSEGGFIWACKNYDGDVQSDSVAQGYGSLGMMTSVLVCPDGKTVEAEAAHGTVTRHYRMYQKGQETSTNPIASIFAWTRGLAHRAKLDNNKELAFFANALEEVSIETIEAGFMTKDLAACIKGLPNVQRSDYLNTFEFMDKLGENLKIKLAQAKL
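IDH1-R132H (0.5 ug/mL) preincubated 30 min with compound, then NADPH (0.016 mM) and alpha-KG (2 mM) added; 80 min at RT, pH 7.5. Remaining NADPH coupled via diaphorase/resazurin to fluorescence (540/590 nm); concentration-response curves normalized to no-enzyme control.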
PGK inhibitor – T. brucei PGK inhibition. P07378. PGK/GAPDH coupled, Kinase-Glo luminescence, 60 min. Potency, µM (top dose mostly 57.5 µM), inactives show top-dose activity change, negative = inhibition, hits mostly inhibitors. 380,000 compounds, 0.043% hits; note: potency is the fitted concentration of half-maximal effect; % is set by controls: 0 for no effect and ±100 for the full control effect; nearly all actives have a fitted effect of over 60% in size
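Recombinant glycosomal PGK reaction used 1,3-bisphosphoglycerate generated in-well by GAPDH (100nM final) in 100mM TEA pH 7.6, 5mM MgCl2, 0.01% Tween-20. After 60 minutes at room temperature, ATP was read by Kinase-Glo Plus luminescence end-point.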
GLS inh – blocks human kidney-isoform glutaminase activity | GLS enzymatic activity, qHTS titration | Potency, µM (highest dose often 45.5 µM), without a hit: top-dose activity change, negative = inhibition, most hits filed as inhibitors | 410,000 compounds, 0.21% hits | AID 624170; note: potency is the fitted concentration of half-maximal effect; % is set by controls: 0 for no effect and ±100 for the full control effect
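Compounds were pin-transferred onto hKGA, after which L-glutamine (1 mM solution) and a detection mix of glutamate oxidase, HRP and Amplex Red were added. Initial and 30 min RT fluorescence reads were collected.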
IDH1 autofl – autofluorescence interference, mutant IDH1 hit counter-screen; shares compounds with mIDH1 inhibitor; Resorufin detection reagent fluorescence interference, cell-free; inhibition of signal, % at 51.2 µM; AID 623980; 750 tested, under 10 active;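 note: 0% = wells with normal resorufin and full inhibition = wells lacking resorufin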
IDH1 WT – selectivity of mutant IDH1 inhibitors: human wild-type IDH1; 750 compounds, 9% hits; WT IDH1 enzyme, NADPH diaphorase/resazurin fluorescence; Potency, µM (titrated, usually from 115 µM), for inactives: at the top dose activity change, negative = inhibition, hits mostly inhibitors; shares compounds with mIDH1 inhibitor;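 note: potency is the fitted concentration of half-maximal effect; 0% = full WT IDH1 enzyme control and full inhibition = no enzyme wells; nearly all actives have a fitted effect of over 55% in size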
Target sequence (O75874 whole entry, looked up): as the sequence (O75874 whole entry R132H, stated change not applied) above, with H132R counted along it
IDH1 R132H conf – confirmation of human mutant IDH1 inhibitors; shares compounds with mIDH1 inhibitor; IDH1 R132H enzyme, NADPH diaphorase/resazurin fluorescence; Potency, µM (highest dose often 76.6 µM), for inactives: top-dose activity change, negative = inhibition, actives largely listed as inhibitors; 750 compounds, 83% hits; AID 624002; note: potency is the fitted concentration of half-maximal effect; nearly all actives have a fitted effect of over 50% in size
* marks the source's active call; other numbers are inactive results; i = inactive; ? = inconclusive; . = not tested or not shown; ! = not confirmed by another sample. An excerpt weighted towards active compounds, which were near 0.33% of everything screened. Unless noted, calls come from the whole dose curve; as a rule, active = well fitted curve in the direction sought with a large enough effect; inconclusive = small, poorly fitted or top-dose-only effect, or another doubt; inactive = no such curve, though single readings can be large; an effect the other way counts as inactive or inconclusive.

SMILES	Pin1 inhibitor	mIDH1 inhibitor	PGK inhibitor	GLS inh	others
CCn1c(=O)c2cc(C(=O)N(C)c3ccccc3F)sc2c2ccccc21	4%	?	-6%	4%	IDH1 autofl=-7;IDH1 WT=-1%;IDH1 R132H conf=28µM*
CC(C)(C)C1CCc2sc(-c3nnc(CCl)o3)cc2C1 (stereo not given)	2%	52µM*	-6%	2%	IDH1 autofl=7;IDH1 WT=-18%;IDH1 R132H conf=40µM*
CCOc1cc2nc(-c3ccc(OC)c(OC)c3)nc(N3CCOCC3)c2cc1OC	?	?	-8%	-2%	IDH1 autofl=-14;IDH1 WT=-10%;IDH1 R132H conf=16µM*
Cc1cccc(N(C(=O)c2snc(C(N)=O)c2N)C(C(=O)NCc2ccccc2)c2ccncc2)c1 (stereo not given)	-4%	?	i	-6%	IDH1 autofl=-6;IDH1 WT=8%;IDH1 R132H conf=35µM*
CN(Cc1cccs1)c1ncnc2ccc(-c3ccc4cn(C)nc4c3)cc12	20%	.	.	.
COc1cccc(C2c3c(-c4ccccc4)n[nH]c3C(=O)N2c2ccc(C(=O)O)cc2)c1 (stereo not given)	-12%	?	.	?	IDH1 autofl=1;IDH1 WT=?;IDH1 R132H conf=20µM*
COC(=O)C1=NN(c2ccc(OC)cc2)C2C(=O)N(c3ccccc3OC)C(=O)C12 (stereo not given)	-2%	0%	-2%	0%
COc1ccc(-c2n[nH]c3c2C(c2ccc(OC)c(OC)c2)N(c2ccccc2)C3=O)cc1 (stereo not given)	15%	?	i	-1%	IDH1 autofl=10;IDH1 WT=2%;IDH1 R132H conf=20µM*
O=C(COc1ccccc1-c1ccccc1)NCCN1C(=O)S/C(=C\c2cccnc2)C1=O	16%	46µM*	0%	1%	IDH1 autofl=-3;IDH1 WT=-11%;IDH1 R132H conf=28µM*
c1coc(CNc2nc(-c3cccs3)nc3ccccc23)c1	-2%	.	.	.
CC(=O)C(=Cc1cccc(C#N)c1)C(=O)c1ccccc1	.	.	.	11µM*
CCc1ccc(S(=O)(=O)/N=C2\C=C(Nc3cccc(C(=O)O)c3)C(=O)c3ccccc32)cc1	?	5%	-30%	?
COc1ccc(N(C(=O)c2ccco2)C(C(=O)NC2CCCC2)c2cccs2)cc1 (stereo not given)	-13%	?	-1%	3%	IDH1 autofl=-1;IDH1 WT=-7%;IDH1 R132H conf=?
CCOc1ccc(-n2cc(-c3ccccc3)c3c(NC4CCCC4)ncnc32)cc1	-4%	?	i	-6%	IDH1 autofl=-4;IDH1 WT=-2%;IDH1 R132H conf=10µM*
O=C(Cc1nnc(CNC(=O)c2ccccc2)s1)Nc1ccc(C(F)(F)F)cc1Cl	5%	.	.	.
Cc1cc2c(s1)c1cnn(Cc3c(F)cccc3C(F)(F)F)c(=O)c1n2C	-4%	.	.	.
CC(C)C(C(=O)O)N1C(=O)/C(=C/C=C/c2ccco2)SC1=S (stereo not given)	?	-4%	8.9µM*	?
NNC(=O)c1csc(Cc2c(Cl)sc3ccc(Cl)cc23)n1	-4%	52µM*	-6%	-5%	IDH1 autofl=6;IDH1 WT=14%;IDH1 R132H conf=-11%
O=c1c2ccccc2nc2sc(Nc3ccc(Sc4ccccc4)cc3)nn12	35%	.	.	.
Cc1ccc(N2C(=O)c3[nH]nc(-c4ccc(Cl)cc4)c3C2c2ccc(F)cc2)cc1 (stereo not given)	14%	-20%	-1%	5%
COc1cc(C2c3c(-c4ccccc4O)n[nH]c3C(=O)N2Cc2ccco2)ccc1OCC(C)C (stereo not given)	10%	?	-4%	5%	IDH1 autofl=1;IDH1 WT=-19%;IDH1 R132H conf=20µM*
Cc1csc(NC(=O)CCCC(=O)O)c1-c1nc2ccccc2s1	3%	?	0%	-7%	IDH1 autofl=-2;IDH1 WT=8%;IDH1 R132H conf=25µM*
Cc1nn(-c2ccccc2)c2c1C(c1ccc(O)c(O)c1)N1C(=N2)C(Nc2ccccc2)=Nc2ccccc21 (stereo not given)	?	29µM*	8%	-7%	IDH1 autofl=1;IDH1 WT=5%;IDH1 R132H conf=40µM*
COc1cc2ncc(C(=O)c3ccc(C)cc3)c(N3CCCCC3)c2cc1OC	30%	?	-5%	-8%	IDH1 autofl=-8;IDH1 WT=-11%;IDH1 R132H conf=14µM*
Cc1ccccc1C(=O)NCC(=O)OC(C(=O)Nc1cc(C(F)(F)F)ccc1Cl)c1ccccc1 (stereo not given)	5%	.	.	.
SMILES	Pin1 inhibitor	mIDH1 inhibitor	PGK inhibitor	GLS inh	others
COCCCN1C(=O)c2[nH]nc(-c3cc(C)cc(C)c3O)c2C1c1ccc(O)c(OC)c1 (stereo not given)	-3%	3%	-5%	15%
Cc1cc(NC(=O)CCC(=O)N(c2ccccc2C)C(C(=O)NC2CCCC2)c2ccccc2)no1 (stereo not given)	0%	?	-5%	0%	IDH1 autofl=2;IDH1 WT=10%;IDH1 R132H conf=25µM*
CCN(CC)C(=O)c1ccc2c(c1)N(Cc1c(F)cccc1Cl)C(=O)c1ccccc1S2	23%	32µM*	i	4%	IDH1 autofl=-2;IDH1 WT=?;IDH1 R132H conf=28µM*
O=C(N/N=C/C1=C(N2CCOCC2)C(=C\c2ccccc2)/CC1)Nc1ccccc1	16%	11%	-1%	-3%
N#Cc1ccccc1Cn1cc(/C=C/[N+](=O)[O-])c2ccccc21	?	28µM*	-4%	12%	IDH1 autofl=5;IDH1 WT=?;IDH1 R132H conf=20µM*
N=c1c(S(=O)(=O)c2ccccc2)cc2c(=O)n3ccccc3nc2n1C1CCCC1	8%	18µM*	10%	3%	IDH1 autofl=0;IDH1 WT=5%;IDH1 R132H conf=7.1µM*
O=C(NCc1ccc(F)cc1)n1c(-c2ccccc2)c(P(=S)(c2ccccc2)c2ccccc2)c2ccccc21	30%	.	.	.
Cc1nc2ccc(S(=O)(=O)N3CCN(S(=O)(=O)c4c(F)cccc4F)CC3)cc2s1	-9%	.	.	.
CCCC(=O)C1=C(c2cccc(OC)c2)N(C(=O)CCC)n2c(C)nnc2S1	-4%	45µM*	1%	6%	IDH1 autofl=-7;IDH1 WT=170%;IDH1 R132H conf=45µM*
CCc1ccc(C2c3c(-c4ccccc4)n[nH]c3C(=O)N2c2ccc(C(=O)O)cc2)cc1 (stereo not given)	-10%	35µM*	-13%	16µM*	IDH1 autofl=-5;IDH1 WT=25µM*;IDH1 R132H conf=7.1µM*
Cc1ccccc1C(=O)N1CC/C(=N/OS(=O)(=O)O)c2ccc(Cl)cc21	.	.	.	6%
Cc1ccccc1-c1csc2ncnc(Sc3nnnn3C)c12	7%	.	.	.
CCOC(=O)c1cc(-c2cccs2)nc2c1c(C)nn2-c1ccccn1	14%	15µM*	-3%	2%	IDH1 autofl=-2;IDH1 WT=1%;IDH1 R132H conf=20µM*
Cc1ccc(S(=O)(=O)N=Nc2c(O)[nH]c3ccccc23)cc1C	-6%	46µM*	6%	14%	IDH1 autofl=1;IDH1 WT=217%;IDH1 R132H conf=45µM*
